Experimental findings from PubChem BioAssay (NCATS) are described below.

Structures are written as SMILES. Records with an inconclusive call do not appear. A number with no mark means an inactive call. The source made the active and inactive calls. Calls follow the shape of the dose curve; as a rule, active = well fitted inhibition curve with a large enough effect; inconclusive = small, poorly fitted or top-dose-only effect; inactive = flat fitted curve, though single readings scatter. Where a SMILES comes first, the peptide text is derived from it. [ ]: non-standard residue; d: D form. ξ: configuration not given here. ξLac(3-iPr) = CC(C)CC(O)C(=O)O; NMeV = CN[CH](C(=O)O)C(C)C; βAla = NCCC(=O)O
% is scaled to controls: 0 for no effect and ±100 for the full control effect; potency is read from the fitted curve at half-maximal effect.

This test relates to CRL-7250. As to the kind of experiment: Cytotoxic Profiling of Annotated Libraries Using Quantitative High-Throughput Screening (AID 1296008). Also: nearly all actives have a fitted effect of over 60% in size. Conditions: Five cell lines viability, CellTiter-Glo ATP luminescence, 48-72 h; max response: active compounds read low. In a few lines: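 Cytotoxicity was measured as CellTiter-Glo ATP luminescence, read after 10 min at room temperature. Compound treatment of the cells lasted 48 or 72 hr at 37 degrees Celsius in a qHTS format.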
On the technique in general: Cellular ATP, detected with luciferase, serves as a proxy for viable cell number.
As for `Cc1[nH]c2ccccc2c1CCNC(=O)c1ccccc1F`, the max response is -5.45%. Same read-out and setting: then `C/C=C/c1ccc2oc(-c3ccc(O)c(OC)c3)c(C)c2c1`, with -27.9%. `NC(=O)[C@H](O[C@@H]1O[C@H](CO)[C@@H](O)[C@H](O)[C@H]1O)c1ccccc1`: the compound was classed as inactive. On the same count and under the same terms, the same measure for `N[C@@]1(C(=O)O)CC[C@H]2[C@H](C(=O)O)[C@H]21`: “inactive”.

With `COc1cc(C2c3cc4c(c(O)c3CC(CO)C2C(=O)O)OCO4)cc(OC)c1O` (centres undefined), the Potency is 3.17 µM (active). Take `O=S(=O)(Nc1ccccn1)c1ccc(N=Cc2c(O)[nH]c3ccc4ncsc4c23)cc1`: the compound was called inactive. On to `C[C@H](NC(c1cccc(C[P+](=O)O)c1)[C@H](C)O)c1ccc(Cl)c(Cl)c1` (some centres undefined), for which the call was inactive. On to `O=C1CSc2ccccc2N1Cc1cccc(C(F)(F)F)c1`, for which the max response is -9.14%. Take `C/C=C1\[C@H](O[C@@H]2O[C@H](CO)[C@@H](O)[C@H](O)[C@H]2O)OC=C2C(=O)OCCc3ccc(O)c(c3)Oc3ccc(cc3)CCOC(=O)C[C@H]21`: the max response was -21.9%. `CN1CCN(Cc2ccc(-c3cnc4[nH]cc(-c5ccc6[nH]ccc6c5)c4c3)cc2)CC1`: the Potency was 10.3 µM (active). Turning to `CC/C=C\C/C=C\C/C=C\CCCCCCCC(=O)OCC(O)COC1OC(CO)C(O)C(O)C1O` (centres undefined), the max response is -2.54%. In the case of `Cc1cc(Nc2cc(N3CCN(C)CC3)nc(/C=C/c3ccccc3)n2)n[nH]1`, the Potency is 5.8 µM (active). As to `CC(C)C(CO)Nc1nc(Nc2ccc(C(=O)O)c(Cl)c2)c2ncn(C(C)C)c2n1` (centres undefined), the call was inactive. Take `COc1cc(Nc2nc3ccccc3nc2NS(=O)(=O)c2ccc(NC(=O)c3ccc(OC)c(C)c3)cc2)cc(OC)c1`: the max response was -3.06%. Regarding `Cc1c2cc(c(C(=O)O)c1C)OC1OC(C(O)C(O)C1O)C(O)C(O)C1OC(O2)C(O)C(O)C1O` (centres undefined), the max response is -20.3%. `CC(=O)OC[C@@]12C(=O)C[C@@H](C)[C@]3(C[C@@H](c4ccoc4)O[C@H]3OC(C)=O)[C@H]1CCC[C@]21CO1`: the max response is -15.6%.

As to `CNC(=S)NS(=O)(=O)c1cc(CCNC(=O)c2cc(Cl)ccc2OC)ccc1OC`, the max response was 3.39%. For the compound `Cc1[nH]nc(C(F)(F)F)c1Cc1sc2c(c1C(=O)N1C[C@](C)(O)CO1)c(=O)n(C)c(=O)n2C(C)C`, the max response is -0.426%.

Consider `O=C1OCc2cc3cccc(O[C@@H]4O[C@H](CO)[C@@H](O)[C@H](O)[C@H]4O)c3c(O)c21`, for which the max response is 3.34%. Consider `C[C@@H]1C(=O)O[C@H]2[C@@H](O)C34[C@H]5C[C@@H](C(C)(C)C)C36[C@@H](OC(=O)[C@@H]6O)O[C@@]4(C(=O)O5)[C@@]12O` (some centres undefined), for which the max response is -0.587%. On to `CC1OC(O[C@H]2CC[C@@]3(C)C(CC[C@]4(C)C3CC=C3C5CC(C)(C)CC[C@]5(C(=O)OC5OC(CO)C(OC6OC(COC7OCC(O)C(O)C7O)C(O)C(O)C6O)C(O)C5O)CC[C@]34C)C2(C)C)C(O)C(O)C1OC1OCC(OC2OCC(O)C(O)C2O)C(O)C1O` (some centres undefined), for which the max response was -5.53%. `CC(C)Oc1ccc(C(=O)NC(CNC(=O)CN(C)C)Cc2ccc(-c3cn4cccc(C(C)O)c4n3)cc2)cc1Cl` (centres undefined): the max response was -25.1%.

Turning to `CC[C@@](C)(Nc1ccnc(-c2c[nH]c3ncccc23)n1)C(=O)NCC(F)(F)F`, the result was inactive. The same measure, in the same setting: the same measure for `C=C(C(=O)OC)C1C(O)CC2(C)C(=O)CCC(O)(CO)C2C1O` (centres undefined): “inactive”; for `COc1cc2ncnc(Nc3ccc(O)cc3)c2cc1OC`: “inactive”.

As to `CC(=O)NCC(=O)N1C2CCC1c1cc(Nc3ncc(C(F)(F)F)c(NC4CCC4)n3)ccc12` (centres undefined), the Potency was 1.64 µM (active). As to `CNC(=O)c1ccccc1Nc1nc(Nc2ccc3c(c2OC)CCCC(N2CCN(CCO)CC2)C3)ncc1Cl` (centres undefined), the Potency was 7.31 µM (active). Take `CCN1CCN(Cc2ccc(Nc3ncc(F)c(-c4cc(F)c5nc(C)n(C(C)C)c5c4)n3)nc2)CC1`: the max response is -7.11%.

`C[C@H](C(=O)NC1CCCC1)N(C(=O)Cn1nnc(-c2ccc3c(c2)OCO3)n1)C1CCCCC1`: the compound was called inactive. For the compound `COc1cc2c3c(cc4ccccc4c3c1O)NC2=O`, the max response is 4.86%. For `CCNC(=O)C1OC(n2cnc3c(N)nc(NCCc4ccc(CCC(=O)O)cc4)nc32)C(O)C1O` (centres undefined), the max response was -14.2%. Regarding `CCN1CCN(Cc2ccc(NC(=O)Nc3ccc(Oc4cc(NC)ncn4)cc3)cc2C(F)(F)F)CC1`, the Potency is 25.9 µM (active). As for `CC(C)CC1OC(=O)C2CCCN2C(=O)CCNC(=O)C(Cc2ccccc2)NC(=O)C(C(C)C)N(C)C(=O)C(C(C)C)N(C)C1=O` (centres undefined) (cyclo([ξLac(3-iPr)][NMeV][NMeV]F[βAla]P); configuration not given here), the max response was 2.18%.

Turning to `COc1cc(Br)c(Nc2nc(-c3c(C)nc4ncccn34)cs2)c(Br)c1`, the Potency is 4.61 µM (active). With `CO[C@@H](C)Cn1c(=O)n(C)c2cnc3ccc(-c4cncc(C(C)(C)O)c4)cc3c21`, the Potency is 0.082 µM (active).

As to `C=C1C(=O)O[C@H](CCC)[C@H]1C(=O)O`, the max response is 3.05%. `CC1(C)CC[C@]2(C(=O)O[C@@H]3O[C@H](CO)[C@@H](O)[C@H](O)[C@H]3O)CC[C@]3(C)C(=CCC4[C@@]5(C)CC[C@H](O[C@@H]6O[C@H](C(=O)O)[C@@H](O)[C@H](O[C@@H]7O[C@H](CO)[C@H](O)[C@H](O)[C@H]7O)[C@H]6O)C(C)(C)C5CC[C@]43C)C2C1` (some centres undefined): the max response is -0.842%. As to `C[C@@H]1O[C@@H](O[C@H]2[C@H](O[C@H]3[C@H](O[C@H]4CC[C@@]5(C)C(CC[C@]6(C)C5CC=C5[C@@H]7CC(C)(C)C[C@@H](O)[C@]7(C)CC[C@]56C)[C@@]4(C)CO)O[C@H](C(=O)O)[C@@H](O)[C@@H]3O)OC[C@H](O)[C@@H]2O)[C@H](O)[C@H](O)[C@H]1O` (some centres undefined), the max response is -3.42%.

`COc1cc(Br)c(S(=O)(=O)Nc2ccc(C(F)(F)F)c(O[C@@H]3CCN(C)C3)c2)cc1OC`: the max response is -0.0326%.
